Values without a mark were called inactive. This is one part of the list. The source made the active and inactive calls. Unless noted, no stated cut-off is given here; in the data, active means inhibition above about 42%; inactive means the rest.
Target: Photoreceptor-specific nuclear receptor (Homo sapiens) (UniProt Q9Y5X4)
Test: NR2E3 agonist confirmation in cells, cell-based, luminescence, CHO-S two-hybrid (AID 624378;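 active means average inhibition above a cutoff equal to the mean inhibition of all tested compounds plus one SD, cut at about 70% in these data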;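 further: 0% = DMSO in NR2E3 cells and 100% = DMSO in cells lacking NR2E3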)
Details: CHO-S mammalian two-hybrid NR2E3-NCOR, luciferase luminescence; at 3.98 µM; stronger effect = higher value

Sequence of Photoreceptor-specific nuclear receptor (Homo sapiens) (Q9Y5X4 whole entry, looked up): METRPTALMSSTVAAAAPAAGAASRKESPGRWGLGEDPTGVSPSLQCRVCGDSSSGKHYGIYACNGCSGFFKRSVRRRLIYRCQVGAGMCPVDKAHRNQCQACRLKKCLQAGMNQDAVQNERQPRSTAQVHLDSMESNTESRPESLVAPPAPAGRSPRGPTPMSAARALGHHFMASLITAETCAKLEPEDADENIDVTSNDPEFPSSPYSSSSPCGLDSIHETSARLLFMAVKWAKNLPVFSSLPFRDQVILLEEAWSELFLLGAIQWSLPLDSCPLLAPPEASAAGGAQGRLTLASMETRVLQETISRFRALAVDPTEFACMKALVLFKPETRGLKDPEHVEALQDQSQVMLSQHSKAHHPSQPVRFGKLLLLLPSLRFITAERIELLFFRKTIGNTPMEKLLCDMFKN

Structure (SMILES) | inhibition
CCc1cc2c(NC3CCCC3)ncnc2s1 | 88.5% (active)
O=C1C=C(c2ccnc3cc(Cl)ccc23)C[C@@H](c2ccc3c(c2)OCO3)C1 | 91.6% (active)
N#C[C@]1(S(=O)(=O)c2ccccc2)C[C@@H]2ON=C(c3cccc(Br)c3)[C@@H]2C1 | 88.5% (active)
CCCCCc1c(-c2ccc(OC)c(OC)c2)ncn1CCc1ccccc1OC | 73.5% (active)
O=C(CCC(=O)N1CCN(S(=O)(=O)c2ccc(Cl)cc2)CC1)NCc1cccc(C(F)(F)F)c1 | 93.6% (active)

System: not listed separately
Test: GAL4-VP16 reporter modulators, confirmation, counter-screen for NR2E3 agonist project, cell-based, luminescence, CHO-S, high throughput (AID 624379;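 active means mean inhibition above a cutoff equal to the average over all tested compounds plus one standard deviation, cut at about 70% in these data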;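 further: luciferase from a UAS reporter driven by GAL4-VP16 transactivation; 0% = DMSO with VP16-transfected cells and 100% = DMSO with cells lacking VP16; higher means less reporter light so more repression of VP16 activity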)
Details: CHO-S GAL4-VP16 luciferase reporter, at 3.98 µM, stronger effect = higher value

Structure (SMILES) | inhibition
CCc1cc2c(NC3CCCC3)ncnc2s1 | 64%
O=C1C=C(c2ccnc3cc(Cl)ccc23)C[C@@H](c2ccc3c(c2)OCO3)C1 | 76.5% (active)
N#C[C@]1(S(=O)(=O)c2ccccc2)C[C@@H]2ON=C(c3cccc(Br)c3)[C@@H]2C1 | 75.2% (active)
CCCCCc1c(-c2ccc(OC)c(OC)c2)ncn1CCc1ccccc1OC | 35.4%
O=C(CCC(=O)N1CCN(S(=O)(=O)c2ccc(Cl)cc2)CC1)NCc1cccc(C(F)(F)F)c1 | 81.6% (active)

System: not listed separately
Test: StAR promoter reporter inhibitors, counter-screen for LRH-1 inverse agonist project, cell-based, luminescence, high throughput (AID 651611; in the data active means inhibition above about 28%)
Details: StAR promoter luciferase reporter counterscreen, at 3.6 µM, stronger effect = higher value

Structure (SMILES) | inhibition
Cc1nc2ccccc2n1/N=C/c1ccc([N+](=O)[O-])o1 | 16.3%
Nc1nc2ccc(Cl)cc2cc1C(=O)NCc1ccc(Oc2ccccc2)cc1 | 14.7%
CCOC(=O)c1c(NC(=O)/C=C/C(=O)O)sc(C)c1-c1ccc(Cl)cc1 | 6.09%
O=C(CCl)NCc1cc(-c2ccc(Cl)cc2)no1 | 43.5% (active)
CCc1ccccc1NC(=O)CSc1nc2n[nH]c(C)c2c(=N)n1-c1cccc(OC)c1 | 16.7%
Cc1no[n+]([O-])c1COc1ccc(/C=C2\NC(=S)NC2=O)cc1 | -5.62%
CCCc1cc(=O)oc2c(C)c(OCC(=O)NC3CC(C)(C)NC(C)(C)C3)ccc12 | 6.86%
CC(=O)Nc1ncc(Cc2cc(Cl)ccc2Cl)s1 | 11.1%
CCOc1ccc(CCNC(=O)COC(=O)c2cc(S(=O)(=O)N3CCOCC3)ccc2F)cc1OCC | 5.25%
O=C(N/N=C/c1ccc([N+](=O)[O-])s1)c1ccccc1Br | 40.1% (active)
CCOC(=O)C1CCN(Cc2cc(Cl)c3ccccc3c2O)CC1 | 1.44%
O=C(NCCN1C(=O)S/C(=C\c2ccc(OC(F)F)cc2)C1=O)c1cnccn1 | 44% (active)
N#Cc1ccc(NC(=O)COc2ccc(-n3cnnn3)cc2)cc1 | 11.7%
COc1ccc(NS(=O)(=O)c2ccc(OCC(=O)N3CCOCC3)cc2)cc1Cl | -8.5%
CCN(CC)C1Oc2cc3c(cc2C(c2cc(OC)c(OC)c(OC)c2)C1C)OCO3 (stereo not given) | 31.5% (active)
O=C(Nc1c(F)cccc1F)c1cnc(N2CCN(c3ccccn3)CC2)c2ccccc12 | 41.4% (active)
O=[N+]([O-])c1ccc(N2CCCCC2)cc1N1CCOCC1 | 18%
Cc1no[n+]([O-])c1COc1ccccc1/C=N/n1nnnc1N | 7.3%

Structure (SMILES) | inhibition
Cc1cccc(-c2cc(NCCc3cccnc3)n3nccc3n2)c1 | 14.2%
CCN1C(=O)c2cccc3c(NC(=O)c4ccc(S(=O)(=O)N5CCOCC5)cc4)ccc1c23 | 40.3% (active)
COc1cccc2sc(N3CCN(C(=O)c4ccc([N+](=O)[O-])o4)CC3)nc12 | 25.2%
COc1cc(NC(=O)CCl)ccc(=O)c1 | 47.9% (active)
CCOC(=O)N1CCN(C(=O)CCl)CC1 | 11%
O=C(COc1cccc2c1CCNC2=O)Nc1cccc(C(F)(F)F)c1 | 5.78%
O=C(COC(=O)c1ccc[n+]([O-])c1)Nc1ccc([N+](=O)[O-])cc1Cl | 17.6%
COc1ccc(C[C@@H]2OC3(C=CC(=O)C=C3)O[C@H]2Cc2ccc(OC)cc2)cc1 | 37.5% (active)
Cc1cc(C(=O)NC2CCCc3c2cnn3-c2cccc(C)c2C)n(C)n1 (stereo not given) | 33.4% (active)
O=C(Nc1cccnc1)c1ccc([N+](=O)[O-])s1 | 25.4%
O=Cc1ccc(N2CCCCCC2)cc1 | 3.14%
CCOC(=O)C(C)Oc1cccc2c(=O)n(CC(=O)Nc3ccc4c(c3)OCCO4)ccc12 (stereo not given) | 5.33%
O=C(Nc1ccc(Cc2ccncc2)cc1)c1cccc([N+](=O)[O-])c1 | -10.2%
Cc1cccc(CSC(Nc2ccc(F)cc2)=C(C#N)C#N)c1 | -5.34%
COc1cccc(/C=N/Nc2nc(Nc3ccccc3)nc(-n3nc(C)cc3C)n2)c1O | 40.7% (active)
Nc1nc(-c2ccccc2)[nH]c(=O)c1N=O | 18.9%
CC(=O)Nc1cc(-c2cccnc2)cn2c(-c3ccc(F)cc3)cnc12 | 9.06%

Target: Nuclear receptor subfamily 5 group A member 2 (Homo sapiens) (UniProt O00482)
Sequence (O00482 whole entry, looked up): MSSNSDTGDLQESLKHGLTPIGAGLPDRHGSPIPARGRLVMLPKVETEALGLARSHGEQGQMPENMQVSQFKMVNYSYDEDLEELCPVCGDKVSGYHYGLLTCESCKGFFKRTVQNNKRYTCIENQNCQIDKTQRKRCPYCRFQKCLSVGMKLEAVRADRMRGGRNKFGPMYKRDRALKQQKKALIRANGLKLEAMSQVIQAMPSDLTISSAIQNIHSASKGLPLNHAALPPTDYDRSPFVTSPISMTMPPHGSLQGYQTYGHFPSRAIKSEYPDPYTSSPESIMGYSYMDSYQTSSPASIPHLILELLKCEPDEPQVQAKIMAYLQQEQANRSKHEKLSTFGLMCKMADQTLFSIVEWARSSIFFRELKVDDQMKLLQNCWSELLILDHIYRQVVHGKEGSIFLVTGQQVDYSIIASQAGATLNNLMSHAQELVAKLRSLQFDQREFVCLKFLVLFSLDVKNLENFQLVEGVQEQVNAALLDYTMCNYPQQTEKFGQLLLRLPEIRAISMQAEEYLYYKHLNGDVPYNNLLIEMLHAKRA
Test: LRH-1 (NR5A2) inverse agonists, retest, confirmation, cell-based, luminescence (AID 651613);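 further: HEK293T cells co-transfected with LRH-1 and StAR promoter luciferase reporter; 0% = vehicle wells and 100% = parental cells lacking receptor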
Details: cell-based LRH-1 luciferase reporter, inverse agonism; at 3.6 µM; stronger effect = higher value

Structure (SMILES) | inhibition
Cc1nc2ccccc2n1/N=C/c1ccc([N+](=O)[O-])o1 | 70.9% (active)
Nc1nc2ccc(Cl)cc2cc1C(=O)NCc1ccc(Oc2ccccc2)cc1 | 54.2% (active)
CCOC(=O)c1c(NC(=O)/C=C/C(=O)O)sc(C)c1-c1ccc(Cl)cc1 | 59.2% (active)
O=C(CCl)NCc1cc(-c2ccc(Cl)cc2)no1 | 70.7% (active)
CCc1ccccc1NC(=O)CSc1nc2n[nH]c(C)c2c(=N)n1-c1cccc(OC)c1 | 38.2%
Cc1no[n+]([O-])c1COc1ccc(/C=C2\NC(=S)NC2=O)cc1 | 48.3% (active)
CCCc1cc(=O)oc2c(C)c(OCC(=O)NC3CC(C)(C)NC(C)(C)C3)ccc12 | 53% (active)
CC(=O)Nc1ncc(Cc2cc(Cl)ccc2Cl)s1 | 50.2% (active)
CCOc1ccc(CCNC(=O)COC(=O)c2cc(S(=O)(=O)N3CCOCC3)ccc2F)cc1OCC | 53.2% (active)
O=C(N/N=C/c1ccc([N+](=O)[O-])s1)c1ccccc1Br | 57.5% (active)
CCOC(=O)C1CCN(Cc2cc(Cl)c3ccccc3c2O)CC1 | 10.1%
O=C(NCCN1C(=O)S/C(=C\c2ccc(OC(F)F)cc2)C1=O)c1cnccn1 | 30.1%
N#Cc1ccc(NC(=O)COc2ccc(-n3cnnn3)cc2)cc1 | 38.2%
COc1ccc(NS(=O)(=O)c2ccc(OCC(=O)N3CCOCC3)cc2)cc1Cl | 35.7%
CCN(CC)C1Oc2cc3c(cc2C(c2cc(OC)c(OC)c(OC)c2)C1C)OCO3 (stereo not given) | 18.4%
O=C(Nc1c(F)cccc1F)c1cnc(N2CCN(c3ccccn3)CC2)c2ccccc12 | 41%
O=[N+]([O-])c1ccc(N2CCCCC2)cc1N1CCOCC1 | 54.3% (active)
Cc1no[n+]([O-])c1COc1ccccc1/C=N/n1nnnc1N | 48.8% (active)

Structure (SMILES) | inhibition
Cc1cccc(-c2cc(NCCc3cccnc3)n3nccc3n2)c1 | 51.1% (active)
CCN1C(=O)c2cccc3c(NC(=O)c4ccc(S(=O)(=O)N5CCOCC5)cc4)ccc1c23 | 62% (active)
COc1cccc2sc(N3CCN(C(=O)c4ccc([N+](=O)[O-])o4)CC3)nc12 | 69.2% (active)
COc1cc(NC(=O)CCl)ccc(=O)c1 | 64.7% (active)
CCOC(=O)N1CCN(C(=O)CCl)CC1 | 56% (active)
O=C(COc1cccc2c1CCNC2=O)Nc1cccc(C(F)(F)F)c1 | 52.5% (active)
O=C(COC(=O)c1ccc[n+]([O-])c1)Nc1ccc([N+](=O)[O-])cc1Cl | 59.4% (active)
COc1ccc(C[C@@H]2OC3(C=CC(=O)C=C3)O[C@H]2Cc2ccc(OC)cc2)cc1 | 68.4% (active)
Cc1cc(C(=O)NC2CCCc3c2cnn3-c2cccc(C)c2C)n(C)n1 (stereo not given) | 68.2% (active)
O=C(Nc1cccnc1)c1ccc([N+](=O)[O-])s1 | 43.8% (active)
O=Cc1ccc(N2CCCCCC2)cc1 | 57.1% (active)
CCOC(=O)C(C)Oc1cccc2c(=O)n(CC(=O)Nc3ccc4c(c3)OCCO4)ccc12 (stereo not given) | 58.5% (active)
O=C(Nc1ccc(Cc2ccncc2)cc1)c1cccc([N+](=O)[O-])c1 | 52.4% (active)
Cc1cccc(CSC(Nc2ccc(F)cc2)=C(C#N)C#N)c1 | 35%
COc1cccc(/C=N/Nc2nc(Nc3ccccc3)nc(-n3nc(C)cc3C)n2)c1O | -7.01%
Nc1nc(-c2ccccc2)[nH]c(=O)c1N=O | 54% (active)
CC(=O)Nc1cc(-c2cccnc2)cn2c(-c3ccc(F)cc3)cnc12 | 51.7% (active)

— PubChem BioAssay
